Experiment in all cases: NCI-60 one-dose screen, 48 h (100 = growth as untreated, 0 = no growth, -100 = all killed)
What all share (conditions): 10 µM

Experiment [1] relates to OVCAR-8 ovarian.
Experiment [2] concerns OVCAR-5 ovarian.
Experiment [3] has as its system OVCAR-4 ovarian.
Experiment [4] deals with SK-OV-3 ovarian.
In experiment [5] the test system is IGROV1 ovarian.
The subject of experiment [6] is OVCAR-3 ovarian.
In experiment [7] the test system is HS 578T breast.
Experiment [8] deals with NCI/ADR-RES ovarian.
For experiment [9], the system named is T-47D breast.
The test system of experiment [10] is BT-549 breast.
The subject of experiment [11] is MDA-MB-435 melanoma.
In experiment [12] the test system is SW-620 colon.
The test system of experiment [13] is MCF7 breast.
The subject of experiment [14] is HCT-116 colon.
In experiment [15] the test system is HCC-2998 colon.
In experiment [16] the test system is RPMI-8226 leukemia.
Experiment [17] has as its system KM12 colon.

SMILES strings stand for the structures. About 83,000 compounds went through this panel and 20% of them were active in at least one assay; those are over-represented in the sample as a whole.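 The test compound was applied at a single concentration to cells in 96-well plates for 48 hours, and percent growth was recorded.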 Unmarked numbers belong to inactive results. Activity calls are given as the source filed them. How the source made its calls: active means growth percent below 10; inactive means the rest.

For `CC1(C)Cc2c(sc3ncn4nc(-c5ccc(O)cc5)nc4c23)CO1`, the growth was 58.5% in experiment [1]; 86.6% in [2]; 64.1% in experiment [3]; 79.8% in experiment [4]; 75.5% in [5]; 86.5% in experiment [6]. Moreover, the growth was 65.3% in [7]; 64.7% in experiment [8]; 48.7% in experiment [9]; 65.1% in [10]; 77.4% in experiment [11]; 94.5% in experiment [12]. The figures for the growth in experiment [13], in experiment [14] and in experiment [15] were 66.5%, 81.7% and 118%, respectively.
Take `O=C1/C(=C\c2ccccc2)CN(C(=O)c2ccccc2)C/C1=C\c1ccccc1`: the growth was 14.3% in experiment [1]; 70.5% in experiment [2]; 36.5% in experiment [3]; 50.1% in experiment [4]; 26.6% in [5]; -12.2% (active) in [6]. Further, the growth in experiment [7] is -14.8% (active); in experiment [8] it was 21.9%; in [9] it was 48.7%; in [10], 2.1% (active); in [11] it was -49.6% (active); in experiment [12] it was -62.3% (active). Further, the results for the growth in experiment [13], in experiment [14] and in [15] were -36.9% (active), -81.4% (active) and -77.9% (active), respectively.
As to `CC[C@H](C)C(=O)O[C@H]1CCC=C2C=C[C@H](C)C(CCC3C[C@@H](O)CC(=O)O3)[C@H]21` (some centres not stated), the growth in experiment [16] was 96.8%; in [1] it was 45.2%; in experiment [3], 98.7%; in experiment [5] it was 42.5%; in experiment [6] it was 112%; in [7] it was 59.4%. Further, the growth is 21.5% in [8]; 105% in experiment [9]; 78.2% in [10]; 84.4% in experiment [11]; 71.6% in experiment [12]; 83.6% in experiment [13]. Moreover, the figures for the growth in [14], in [15] and in experiment [17] were 46.4%, 89% and 103%, respectively.
Regarding `CCCCCCCCCCCCCCCCCCOCC(COCCOCC[N+]1(CCCCCC(=O)[O-])CCCC1)Oc1ncccn1` (configuration not stated), the growth in experiment [16] is 2.22% (active); in experiment [2] it was -0.76% (active); in [4] it was 83.5%; in experiment [5], -15.2% (active); in experiment [6], 62.6%; in experiment [7], 65.6%. For the same molecule, the growth in experiment [8] was 108%; in [9], 42.3%; in [10], 33.8%; in experiment [11], 51.7%; in experiment [12], 42.9%; in experiment [13], 25.7%. Besides, the growth was 20.4% in experiment [14], 24.7% in experiment [15] and 15.2% in [17].
For `C=C(NC(=O)C(=C)NC(=O)c1csc(C2=NC3c4csc(n4)C4NC(=O)c5csc(n5)C(C(C)(O)C(C)O)NC(=O)C5CSC(=N5)/C(=C/C)NC(=O)C(C(C)O)NC(=O)c5csc(n5)C3(CC2)NC(=O)C(C)NC(=O)C(=C)NC(=O)C(=C)NC(=O)C(C(C)C)NC2C=Cc3c(C(C)O)cc(nc3C2O)C(=O)OC4C)n1)C(N)=O` (configuration not stated), the growth in [16] was -37.1% (active); in [2], 52.6%; in experiment [3], 6.53% (active); in experiment [4], 61.9%; in [5], -18.1% (active); in experiment [6] it was 13.4%. Moreover, the growth in [7] was 22%; in [8], 77.2%; in experiment [10], -35.1% (active); in experiment [11], -65.2% (active); in experiment [12], -8.45% (active); in experiment [13], 19.8%. For the same molecule, the growth is -49.5% (active) in [14], -57.2% (active) in [15] and -88.1% (active) in experiment [17].
Take `COc1ccc(/C=C2/CN(CCC#N)C/C(=C\c3ccc(OC)cc3)C2=O)cc1`: the growth is 1.11% (active) in experiment [1]; 59.7% in experiment [2]; 17.3% in experiment [3]; 13.4% in [4]; 7.88% (active) in [5]; -26% (active) in experiment [6]. For the same molecule, the growth in experiment [7] was 33.1%; in experiment [8], 7.02% (active); in [9], 39.4%; in experiment [10] it was 5.02% (active); in experiment [11] it was -30% (active); in experiment [12] it was -37.2% (active). For the same molecule, the growth in experiment [13] is 10.4%; in experiment [14], -68.2% (active); in experiment [15], -82.3% (active).
On to `CC(C)C[C@H](NC(=O)[C@H](Cc1cccc2ccccc12)NS(=O)(=O)c1cccc2cccnc12)B(O)O`, for which the growth was -36.7% (active) in experiment [16]; -57.6% (active) in [2]; 0.299% (active) in experiment [4]; -64.7% (active) in experiment [5]; -77.1% (active) in experiment [6]; -18.8% (active) in experiment [7]. The growth in experiment [8] was 14.6%; in [9] it was -44.6% (active); in experiment [10] it was -49.8% (active); in experiment [11], -52.2% (active); in [12], -16% (active); in experiment [13], 9.94% (active). Besides, the growth in experiment [14] was -91.2% (active); in experiment [15], -89.2% (active); in experiment [17] it was -73.8% (active).
Consider `COC(=O)[C@@H]1[C@H](O)[C@H](C)[C@H](O)[C@@](C)(O)/C=C\C=C(C)C(=O)Nc2c(C)c(OC(C)=O)c3c(c2O)C(=O)C(C)=C2OCOC(=C23)C(C)=C[C@@](C)(O)[C@H](O)[C@@H](C)[C@H]1OC(C)=O`, for which the growth in experiment [16] is -13.2% (active); in experiment [2], 97.7%; in [3], 117%; in experiment [4], 117%; in experiment [5], 88.4%; in experiment [6], 112%. In addition, the growth is 110% in [7]; 114% in experiment [8]; 102% in experiment [9]; 105% in [10]; 105% in [11]; 124% in experiment [12]. For the same molecule, the growth in experiment [13] is 114%; in experiment [14] it was 114%; in experiment [15] it was 120%; in experiment [17], 112%.
Take `CCOC(=O)C1CCc2c(ccc3ccccc23)N1CCC#N` (configuration not stated): the growth in [16] is 104%; in experiment [1] it was 107%; in experiment [2], 107%; in experiment [5], 93.5%; in experiment [6], 115%; in experiment [7], 99.9%. Besides, the growth in experiment [8] was 82%; in experiment [9], 97.5%; in experiment [10], 96%; in experiment [11], 35.6%; in experiment [12], 91.9%; in experiment [13] it was 85.9%. For the same molecule, the growth was 96.4% in experiment [14], 93.5% in experiment [15] and 94.9% in [17].
Regarding `COc1ccc(OC)c2c1C(=O)CC2C` (configuration not stated), the growth in experiment [16] is 106%; in experiment [1], 105%; in experiment [2], 112%; in [5] it was 100%; in experiment [6] it was 101%; in experiment [7], 98.2%. For the same molecule, the growth was 108% in [8]; 98.8% in experiment [9]; 120% in experiment [10]; 102% in [11]; 105% in [12]; 99.6% in [13]. The growth in experiment [14] is 111%; in experiment [15] it was 113%; in experiment [17], 103%.
For `COc1ccc(N2C(=O)C3c4[nH]c5ccc(OCc6ccccc6)cc5c4C4CCC(C(C)C)CC4C3C2=O)cc1` (configuration not stated), the growth is 86.9% in [16]; 84.4% in [2]; 47.7% in experiment [3]; 116% in [4]; 59.6% in experiment [5]; 109% in [6]. For the same molecule, the growth is 92.7% in experiment [7]; 109% in experiment [8]; 104% in experiment [10]; 104% in experiment [11]; 87.9% in [12]; 95.2% in [13]. Further, the growth was 109% in experiment [14], 116% in experiment [15] and 105% in experiment [17].
As to `CCCC1(CC(=O)O)OCCc2c1[nH]c1ccccc21` (configuration not stated), the growth in experiment [16] was 99.9%; in [2], 88.6%; in [3], 74%; in experiment [4] it was 217%; in [5], 114%; in experiment [6], 109%. Also, the growth in experiment [7] is 101%; in experiment [8], 107%; in experiment [9], 194%; in experiment [10], 119%; in experiment [11] it was 106%; in experiment [12], 115%. The growth in experiment [13] was 102%; in [14] it was 107%; in experiment [15], 69.9%; in experiment [17] it was 102%.

(Values after PubChem BioAssay (NCI).)
